From PubChem BioAssay AID463173 (ICCB-Longwood Screening Facility, Harvard Medical School, 2010)
About 1,700 (3.3%) of roughly 52,000 compounds were called active. The entries come from a sample that favours actives as a whole. Values without a mark were called inactive. Cut-off read from the data, not from the text of the source: active = survival mostly below about 52% (no sharp cut-off); inactive = mostly above about 56%.

The compounds below were run on Wild type (assay: growth inhibition of S. aureus wild type versus tarO mutant, primary screen, teichoic acid synthesis inhibitors, RN4220, OD600 (AID 463173)). Conditions: S. aureus RN4220 wild type/DeltatarO growth, OD600, 18 h, hits give low values, screened at 18.75 µg/mL (by protocol).
`COC(=O)c1sc2cccc(F)c2c1S(=O)(=O)Nc1ccc(C)cc1Cl` gave a survival of 63%.
With `COc1ccc(CNC(=O)CSc2nc(-c3ccc(OC)cc3)cc(C(F)(F)F)n2)cc1` the survival was 93%.
With `Cc1cc(NC(=O)c2oc3c(c2C)-c2[nH]ncc2CC3)ccc1Br` the survival was 1% (active).
`COc1ccc(CNC(=O)c2cnn(-c3ccc(OC)cc3)c2C2CCN(C(=O)OC(C)(C)C)CC2)cc1` showed a survival of 76%.
`CCOc1ccc(-c2nnc(SCC(=O)c3ccc(F)cc3)n2-c2ccccc2)cc1` was tested, and the survival was 153%.
Compound `CCCc1nn2c(=O)cc(COC(=O)c3ccc(NC(=O)COc4ccccc4F)cc3)nc2s1` has a survival of 121%.
In the case of `Cc1nc2c(C(=O)NCCc3ccc(Cl)cc3)c[nH]n2c(=O)c1Cc1ccc(Cl)cc1`, the survival is reported as -14% (active).
For `Cc1ccc(C(=O)N2CCCCC2)cc1NC(=O)c1nsc2ccccc12`, the survival was -6% (active).
In the case of `CCSc1nc2ccccc2c(OCc2ccccc2Cl)c1C(=O)OC`, the survival is reported as 75%.
In the case of `CCOC(=O)C1CCC(CN(Cc2ccc(Cl)cc2)S(=O)(=O)c2cc(Cl)cc(Cl)c2)CC1` (stereo not drawn), the survival is reported as 59%.
`COc1ccc(C(=O)NCC(c2ccco2)S(=O)(=O)c2ccccc2)cc1` (stereo not drawn) was tested, and the survival was -6% (active).
In the case of `O=C1c2[nH]nc(-c3ccc(Br)cc3)c2C(c2cccc(O)c2)N1c1ccc(Cl)cc1` (stereo not drawn), the survival is reported as 1% (active).
`CC1CCN(c2ccc(NC(=O)c3cccc(Cl)c3)cc2C(=O)O)CC1` showed a survival of 76%.
Work on `COc1ccc(NC(=O)Cn2cc(S(=O)(=O)N3CCN(c4ccccc4F)CC3)c3ccccc3c2=O)cc1Cl` yielded a survival of 100%.
In the case of `COc1ccc(CCNC(=O)CSc2nc3ccccc3nc2Cc2ccc(Cl)cc2)cc1OC`, the survival is reported as 10% (active).
`O=C(Cn1c(=O)nc(-c2ccccc2)c2ccccc21)NCc1ccc(F)cc1` showed a survival of 68%.
Work on `Cc1ccc(C(=O)c2c(N)c(C(=O)Nc3ccccc3Cl)c3ccccn23)cc1` yielded a survival of 96%.
In the case of `CCc1ccc2ncc3c(-c4ccc(C)cc4)nn(CC(=O)Nc4ccc(C)cc4)c3c2c1`, the survival is reported as 47%.
In the case of `C#CCNC(=O)NC1CCCN(S(=O)(=O)c2ccc(C)cc2)C1` (stereo not drawn), the survival is reported as 112%.
`Cc1noc(C)c1S(=O)(=O)N(CC(=O)NCc1ccccc1Cl)c1ccc(C(C)C)cc1` gave a survival of 82%.
With `Cc1ccccc1-c1nc(NC(=O)CSc2ncnc3sc4c(c23)CCCC4)ns1` the survival was 88%.
In the case of `CCOC(=O)c1cc(S(=O)(=O)N2CCN(c3ccccc3F)CC2)[nH]n1`, the survival is reported as -6% (active).
`Cc1ccc(O)c(NC(=O)COCc2cc(-c3ccco3)on2)c1` was tested, and the survival was 87%.
Compound `CC1CCN(c2nc(-c3ccc(Br)cc3)nc3ccccc23)CC1` has a survival of 105%.
Compound `COc1ccc(-c2nc3ccccc3n3c(-c4ccc(OC)cc4)c4c(=O)n(C)c(=O)n(C)c4c23)cc1` has a survival of 75%.
For `Cc1ccccc1OCC(=O)N1CCC(c2nc3ccccc3s2)CC1`, the survival was 65%.
`O=C(CN1C(=O)COc2ccc(S(=O)(=O)N3CCOCC3)cc21)NCc1ccc(Cl)cc1` gave a survival of 78%.
Work on `COc1cc(C2Nc3ccccc3-c3cc(C)nn32)ccc1O` (stereo not drawn) yielded a survival of 139%.
`Cc1ccccc1NS(=O)(=O)c1ccc2c(c1)NC(=O)CCS2` gave a survival of 57%.
`CCOc1cc(C(=O)N2CCn3c4c(c5cc(C)ccc53)CCCC42)cc(OCC)c1OCC` (stereo not drawn) gave a survival of 67%.
Work on `CC1CCN(C(=O)c2cc(-c3ccc(Br)cc3)on2)CC1` yielded a survival of 78%.
Compound `Cc1oc(-c2cccc(Cl)c2)nc1CN1CCCC(C(=O)NCc2ccc(F)cc2)C1` (stereo not drawn) has a survival of 64%.
Compound `CCC(C)n1c(=O)c2sccc2n2c(CCCC(=O)Nc3ccc(F)cc3)nnc12` (stereo not drawn) has a survival of 97%.
`Cc1ccc(NC(=O)c2c(NC(=O)C(F)(F)F)sc3c2CCCCC3)cc1` was tested, and the survival was -3% (active).
Compound `O=C(c1[nH]c2ccccc2c1Sc1ccc(Cl)cc1)N1CCCCC1` has a survival of 48%.
In the case of `CCOc1cccc2sc(NC(=O)CS(=O)(=O)c3ccc(C)cc3)nc12`, the survival is reported as 72%.
In the case of `CCc1ccc(S(=O)(=O)c2cnc3ccc(OC)cc3c2N2CCCC(C)C2)cc1` (stereo not drawn), the survival is reported as 2% (active).
`Cc1cc(F)ccc1NC(=O)Cn1cc(S(=O)(=O)NC(C)C)c(S(=O)(=O)NC(C)C)c1` was tested, and the survival was 73%.
`Fc1ccc(-c2ccc(NCc3ccccc3)nn2)cc1` gave a survival of 119%.
`CC1CCN(C(=O)CSc2nc3ccccc3nc2Cc2ccccc2)CC1` showed a survival of 73%.
For `Cc1cc(OCC(=O)Nc2ccc(C(=O)OC3CCCCC3)cc2)cc(C)c1Cl`, the survival was 52%.
`COc1ccccc1CNC(=O)CSc1ncc2c(n1)-c1cc(Cl)ccc1N(Cc1ccccc1)S2(=O)=O` showed a survival of 73%.
Work on `CCC(=O)N1CCc2cc(Br)cc(S(=O)(=O)N3CCN(c4ccccc4OC)CC3)c21` yielded a survival of 72%.
For `Cc1ccc(C)c(Cn2c(=O)n(CCCCC(=O)NCc3ccc4c(c3)OCO4)c(=O)c3ccccc32)c1`, the survival was 110%.
With `Cc1cccn2c(=O)c(/C=C(\C#N)c3nc4ccccc4s3)c(Oc3ccc(Br)cc3)nc12` the survival was 129%.
`Cc1cc(C)cc(NC(=O)N2CCC(CN3CCc4ccccc4C3)CC2)c1` showed a survival of 81%.
Compound `Oc1ccc(Br)cc1C=Nc1cccc(-c2nc3ccccc3o2)c1` has a survival of 111%.
With `CC1CCCCN1CCCNC(=O)c1cc(Sc2cccc(Cl)c2)nc2ccccc12` (stereo not drawn) the survival was 54%.
`CCOc1cc(C#N)c(NC(=O)c2cccc(S(=O)(=O)N3CCOCC3)c2)cc1OCC` was tested, and the survival was 131%.
In the case of `Cc1cc(C)c(NS(=O)(=O)c2ccc3c(c2)NC(=O)CCS3)c(C)c1`, the survival is reported as 60%.
For `CCN1CCN(c2cc3c(cc2F)c(=O)c(S(=O)(=O)c2cc(C)cc(C)c2)cn3CC)CC1`, the survival was -3% (active).
For `COc1cc2c(cc1NS(=O)(=O)c1cccc(C#N)c1)n(C)c(=O)n2C`, the survival was 76%.
`CCCc1nn2c(=O)cc(COC(=O)c3cccc(NC(=O)COc4ccc(F)cc4)c3)nc2s1` gave a survival of 80%.
`Cc1ccc(CNC(=O)C2CCN(Cc3nc(-c4cccc(Br)c4)oc3C)CC2)cc1` gave a survival of 75%.
`S=c1n(-c2ccccc2)cnn1CN1CCCCC1` showed a survival of 96%.
`COC(=O)c1ccc(NC(=O)C2(S(=O)(=O)c3ccc(C)cc3)CC2)cc1` gave a survival of 133%.
Work on `CCc1ccc(NC(=O)C2CCN(c3nn4cc(-c5ccc(OC)cc5)nc4s3)CC2)cc1` yielded a survival of 71%.
`Cc1ccc(Cn2c(=O)n(-c3ccc(C)c(C)c3)c(=O)c3c(C)c(C)sc32)cc1` was tested, and the survival was 46% (active).
Compound `O=c1c(NCc2cccs2)nccn1-c1ccccc1` has a survival of 74%.
`CCOc1ccccc1NC(=O)c1cnn2c(C(F)F)cc(-c3ccccc3)nc12` was tested, and the survival was 52%.
With `N=c1n(CCN2CCCCC2)c2ccccc2n1CC(O)COc1ccc(Cl)cc1Cl` (stereo not drawn) the survival was -3% (active).
Compound `Cc1ccc(-c2cc(C(F)(F)F)n3nc(C(=O)Nc4sc5c(c4C#N)CCC(C)C5)cc3n2)cc1` (stereo not drawn) has a survival of 70%.
`O=C(Cn1c(=O)nc(-c2ccccc2)c2ccccc21)NCCCc1ccccc1` showed a survival of 60%.
`CN(C)CCN(Cc1ccccc1)S(=O)(=O)c1ccc2[nH]c(=O)ccc2c1` gave a survival of 76%.
`COc1nc(-c2ccc(C)cc2)ccc1-c1noc(-c2ccc(C(C)(C)C)cc2)n1` gave a survival of 32%.
For `O=C(NCC(c1ccc2c(c1)OCO2)N1CCN(c2ccc(F)cc2)CC1)c1cccc([N+](=O)[O-])c1` (stereo not drawn), the survival was 83%.
Work on `COc1cc(C2NC(=O)NC(C)=C2C(=O)Nc2cc(C)cc(C)c2)ccc1O` (stereo not drawn) yielded a survival of 69%.
With `O=C(c1ccc(F)cc1)n1nc(-c2ccc(Cl)cc2)nc1NCc1ccco1` the survival was 76%.
For `Cc1ccc(NC(=O)C(Cc2ccccc2)n2cccc2)c(C)c1` (stereo not drawn), the survival was 81%.
For `Cc1ccc(Cl)cc1N1CCN(CCNC(=O)Nc2ccc(Cl)cc2)CC1`, the survival was -6% (active).
Compound `COc1cc([N+](=O)[O-])ccc1NC(=O)N1CCN(c2cc(-c3noc(C)n3)ccc2C)CC1` has a survival of 78%.
For `CN(C)c1ccc(CNC(=O)C2COc3ccccc3C2)cc1` (stereo not drawn), the survival was 0% (active).
For `COc1ccc(OCCn2c(NC(=O)c3ccc(OC)cc3)nc3ccccc32)cc1`, the survival was -13% (active).
With `CCc1ccc(OCC(=O)Nc2c(C(=O)c3ccccc3)oc3ccccc23)cc1` the survival was 65%.
For `COC(=O)c1sccc1S(=O)(=O)N(CC(=O)NCc1ccccc1)c1ccc(C)c(C)c1`, the survival was 14% (active).
With `COc1cc(-c2ccno2)ccc1S(=O)(=O)N1CCN(c2ccccc2)CC1` the survival was 71%.
`COCCCNC(=O)c1ccc(Cn2c(=O)c3ccccc3n(CC(=O)Nc3c(C)cccc3C)c2=O)cc1` was tested, and the survival was 83%.
For `CCc1ccc(S(=O)(=O)Nc2ccc3oc(C)c(C(=O)OCCOC)c3c2)cc1`, the survival was 60%.
With `O=c1c2[nH]c3ccccc3c2nc(SCc2cccc(F)c2)n1-c1ccccc1` the survival was 53%.
For `COc1ccc(C2C(=O)N(C3CCC(C)CC3)CC(=O)N2C2CCCC2)cc1OC` (stereo not drawn), the survival was -4% (active).
In the case of `O=C(CN(C(=O)c1csnn1)c1ccccc1)NCc1ccc2c(c1)OCO2`, the survival is reported as 114%.
`CC(=O)N1CCc2c(sc(NC(=O)CSc3ccccc3)c2-c2nc3ccccc3s2)C1` was tested, and the survival was 120%.
In the case of `OC(c1ccccc1)c1nc2ccccc2n1Cc1c(F)cccc1Cl` (stereo not drawn), the survival is reported as 82%.
Work on `COc1ccc2sc(N)nc2c1` yielded a survival of 115%.
Compound `Cc1ccc(CNC(=O)C2(c3cccs3)CCOCC2)cc1` has a survival of 69%.
With `COc1ccc(CNS(=O)(=O)c2ccc(F)c(C(=O)Nc3c(C)cc(C)cc3C)c2)cc1` the survival was 80%.
In the case of `Fc1ccc(CSc2nncn3c2cc2occc23)c(Cl)c1`, the survival is reported as 88%.
`CCOC(=O)CCc1c(C)nc2c(-c3ccccc3)c(C)[nH]n2c1=O` gave a survival of 74%.
`CCCN1CCN(C(=O)Cn2c(-c3cccs3)cc3cc(F)ccc32)CC1` showed a survival of 85%.
`CC(C(=O)Nc1ccc(F)c(Cl)c1)N1Cc2ccccc2C1=O` (stereo not drawn) was tested, and the survival was 0% (active).
Compound `CC(C)c1ccc(NC(=O)Cn2c(=O)oc3cc(S(=O)(=O)N4CCCC4)ccc32)cc1` has a survival of 124%.
`CC1CCN(c2ncnc3c2c(-c2ccccc2)cn3-c2ccc(Br)cc2)CC1` was tested, and the survival was 72%.
`Cc1cccc(Cn2c(SCc3ccc(C(=O)NCc4ccccc4F)cc3)nc3ccncc32)c1` showed a survival of 80%.
